Measurements taken from the supplement of paper PMC10849652.
Targets with a hit are over-represented here; the source holds about 7,900 in all. About 0.6% of all pairs of compound and target were hits.

How the values were obtained:
Assay in all cases: log2 fold change, soluble protein after heating vs DMSO (PISA); higher = thermal stabilisation; K562 cells, 10 uM, 30 min; active = over 0.2 and 3.5 SD of the protein, either way, in both replicates (recomputed)
[1] = compound: C/C(=N\NC(=O)C1=CC(=CC=C1)S(=O)(=O)N2CCOCC2)/C3=C(C=CC(=C3)Cl)O
Outline: (§1)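 Soluble protein was defined as the supernatant after 21,000xg for 90 min. It came from K562 cells at 2×10^6 cells/mL given 10 μM compound for 30 min, heated in aliquots for 3 min across 48°C-58°C, pooled, and extracted in PBS with 0.5% NP-40 at 4°C, and was quantified by TMTpro 16plex LC-MS/MS with equalised channel sums. Thermal stability against control samples, from duplicates, is reported as log2 fold change.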

[2] = compound: C1=CC(=C(C=C1Cl)C2=NC3=NC=CN=C3C(=N2)NC4=CC=NC=C4)F
Outline: as §1

[3] = compound: C1=CC2=C(C=CC(=C2)/C=C\3/C(=O)NC(=NCC4=CC=CS4)S3)N=C1
Outline: as §1

[4] = compound: C1=CC2=NC=CN=C2C=C1/C=C/3\C(=O)NC(=O)S3
Outline: as §1

[5] = compound: C1=CC=C(C=C1)C2=NC(=C(N2)C3=CC=NC=C3)C4=CC(=C(C=C4)Cl)O
Outline: as §1

[6] = compound: C1=CC=C2C(=C1)C3=NNC4=CC=CC(=C43)C2=O
Outline: as §1

[7] = compound: C1CCN(C1)C(=O)NC2=CC=CC(=C2)NC3=NC=C(C(=N3)NCCC4=CN=CN4)Br
Outline: as §1

[8] = compound: C1CN(CCC1(CC2=CC=C(C=C2)Cl)N)C3=NC=NC4=C3C=CN4
Outline: as §1

[9] = compound: C1COCCN1CCN2C3=CC=CC=C3N=C2NC(=O)C4=CC(=CC=C4)[N+](=O)[O-] [IRAK-1-4 Inhibitor I]
Outline: as §1

[10] = compound: C=CC(=O)N1CCC[C@@H](n2nc(-c3ccc(Oc4ccccc4)cc3)c3c(N)ncnc32)C1 [ibrutinib]
Outline: as §1

[11] = compound: CC(=O)c1cnc2ccc(-c3cc(Cl)c(O)c(Cl)c3)nc2c1N[C@H]1CC[C@H](CN(C)C)CC1
Outline: as §1

[12] = compound: CC(C)(C)Cn1c(N)nc2ccc(-c3[nH]c(C(C)(C)C)nc3-c3ccc(F)cc3)nc21 [ralimetinib]
Outline: as §1

[13] = compound: CC(C)(O)CC(=O)NCCn1ccc2ncnc(Nc3ccc(Oc4cccc(C(F)(F)F)c4)c(Cl)c3)c21
Outline: as §1

[14] = compound: CC(C)C[C@@H](C=O)NC(=O)[C@H](CC(C)C)NC(=O)[C@H](CC(C)C)NC(=O)OCc1ccccc1
Outline: as §1

[15] = compound: CC(C)N(C[C@H]1O[C@@H](n2cnc3c(N)ncnc32)[C@H](O)[C@@H]1O)[C@H]1C[C@@H](CCc2nc3cc(C(C)(C)C)ccc3[nH]2)C1 [pinometostat]
Outline: as §1

[16] = compound: CC1=C(C(CC(=O)N1)C2=CC=C(C=C2)C(F)(F)F)C(=O)NC3=C(C=C4C(=C3)C=NN4)F
Outline: as §1

[17] = compound: CC1=C(C2=C(C=C1)C(=O)C3=CC=CC=C3N2CCCN)C
Outline: as §1

[18] = compound: C#Cc1cccc(Nc2ncnc3cc(OCCOC)c(OCCOC)cc23)c1 [erlotinib]
Outline: as §1

[19] = compound: C1=CC(=CC=C1C2=NC3=C(N2)C=C(C=C3)C(=O)N)OC4=CC=C(C=C4)Cl
Outline: as §1

[20] = compound: CC(C)C1=C2N=C(C=C(N2N=C1)NCC3=CC=CC=C3)NCCCCCCN
Outline: as §1

Measured: log2 fold change

COPS3 isoform 2 (UniProt Q9UNS2)
UniProt Q9UNS2, sequence (Q9UNS2 whole entry, looked up): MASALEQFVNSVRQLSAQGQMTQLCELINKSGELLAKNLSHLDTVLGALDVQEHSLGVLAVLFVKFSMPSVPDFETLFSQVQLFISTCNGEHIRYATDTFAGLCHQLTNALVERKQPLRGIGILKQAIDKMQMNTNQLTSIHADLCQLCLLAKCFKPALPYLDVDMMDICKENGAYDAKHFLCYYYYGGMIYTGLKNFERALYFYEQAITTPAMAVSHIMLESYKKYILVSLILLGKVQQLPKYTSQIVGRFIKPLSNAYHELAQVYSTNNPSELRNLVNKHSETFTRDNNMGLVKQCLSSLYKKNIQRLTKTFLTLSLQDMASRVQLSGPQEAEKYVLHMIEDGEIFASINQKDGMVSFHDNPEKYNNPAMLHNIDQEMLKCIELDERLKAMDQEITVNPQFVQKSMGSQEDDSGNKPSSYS
inactive: [1] -0.24 | [2] -0.075 | [3] 0.214 | [4] -0.125 | [5] -0.568 | [6] -0.126 | [7] 0.176 | [8] -0.052 | [9] 0.098 | [10] -0.015 | [11] -0.191 | [12] -0.214 | [13] -0.097 | [14] 0.258 | [15] 0.071 | [16] 0.046 | [17] 0.053

CCNT2 (UniProt O60583)
UniProt O60583, sequence (O60583 whole entry, looked up): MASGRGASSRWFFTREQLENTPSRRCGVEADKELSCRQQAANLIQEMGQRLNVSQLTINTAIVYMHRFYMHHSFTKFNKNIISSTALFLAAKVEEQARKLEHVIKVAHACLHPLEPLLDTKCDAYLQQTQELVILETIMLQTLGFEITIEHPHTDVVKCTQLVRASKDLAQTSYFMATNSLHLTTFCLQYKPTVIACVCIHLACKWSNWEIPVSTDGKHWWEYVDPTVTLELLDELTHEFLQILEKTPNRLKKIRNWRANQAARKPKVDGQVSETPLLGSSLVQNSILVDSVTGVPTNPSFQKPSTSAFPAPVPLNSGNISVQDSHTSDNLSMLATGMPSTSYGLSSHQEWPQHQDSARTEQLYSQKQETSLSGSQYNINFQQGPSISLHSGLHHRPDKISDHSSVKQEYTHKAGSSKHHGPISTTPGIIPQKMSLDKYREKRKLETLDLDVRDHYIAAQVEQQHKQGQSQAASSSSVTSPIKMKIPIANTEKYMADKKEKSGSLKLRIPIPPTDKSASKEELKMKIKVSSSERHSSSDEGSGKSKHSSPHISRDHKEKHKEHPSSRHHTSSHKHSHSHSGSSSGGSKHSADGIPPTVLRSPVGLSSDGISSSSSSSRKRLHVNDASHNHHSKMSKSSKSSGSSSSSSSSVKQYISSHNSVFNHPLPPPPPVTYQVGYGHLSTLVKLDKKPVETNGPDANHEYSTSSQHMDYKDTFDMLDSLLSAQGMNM
active: [11] -0.797
inactive: [1] 0 | [2] -0.105 | [3] -0.029 | [5] -0.025 | [6] -0.08 | [7] -0.176 | [8] -0.027 | [12] 0.191 | [13] 0.059 | [14] 0.116 | [16] 0.011 | [17] -0.062

CFAP47 (UniProt Q6ZTR5)
active: [1] -0.734
inactive: [2] 0.053 | [3] 0.355 | [4] -0.123 | [6] 0.132 | [10] -0.109 | [11] 0.153 | [13] 0.006

COMMD1 (UniProt Q8N668)
UniProt Q8N668, sequence (Q8N668 whole entry, looked up): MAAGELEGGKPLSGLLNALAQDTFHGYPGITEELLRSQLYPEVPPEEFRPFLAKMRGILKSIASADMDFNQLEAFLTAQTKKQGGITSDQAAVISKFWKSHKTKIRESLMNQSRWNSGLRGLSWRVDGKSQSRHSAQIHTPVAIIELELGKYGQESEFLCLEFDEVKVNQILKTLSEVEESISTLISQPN
inactive: [18] -0.136 | [2] -0.241 | [19] 0.15 | [4] -0.088 | [5] 0.066 | [7] 0.037 | [8] -0.083 | [9] -0.033 | [10] -0.083 | [12] 0.036 | [13] 0.06 | [20] -0.177 | [14] 0.19 | [15] 0.046 | [16] 0.027 | [17] 0.006

CNRIP1 (UniProt Q96F85)
UniProt Q96F85, sequence (Q96F85 whole entry, looked up): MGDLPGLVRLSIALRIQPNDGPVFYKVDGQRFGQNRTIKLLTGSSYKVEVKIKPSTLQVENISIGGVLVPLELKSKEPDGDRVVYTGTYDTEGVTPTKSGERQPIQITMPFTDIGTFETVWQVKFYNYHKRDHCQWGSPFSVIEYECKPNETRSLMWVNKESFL
inactive: [18] -0.065 | [2] 0.045 | [19] 0.045 | [5] -0.115 | [12] -0.051 | [13] -0.255 | [20] 0.034 | [14] 0.116 | [16] 0.165

CAD (UniProt H7BZB3)
inactive: [1] -0.061 | [3] 0.242 | [6] -0.058 | [11] -0.322

CCM2 isoform 2 (UniProt Q9BSQ5)
UniProt Q9BSQ5, sequence (Q9BSQ5 whole entry, looked up): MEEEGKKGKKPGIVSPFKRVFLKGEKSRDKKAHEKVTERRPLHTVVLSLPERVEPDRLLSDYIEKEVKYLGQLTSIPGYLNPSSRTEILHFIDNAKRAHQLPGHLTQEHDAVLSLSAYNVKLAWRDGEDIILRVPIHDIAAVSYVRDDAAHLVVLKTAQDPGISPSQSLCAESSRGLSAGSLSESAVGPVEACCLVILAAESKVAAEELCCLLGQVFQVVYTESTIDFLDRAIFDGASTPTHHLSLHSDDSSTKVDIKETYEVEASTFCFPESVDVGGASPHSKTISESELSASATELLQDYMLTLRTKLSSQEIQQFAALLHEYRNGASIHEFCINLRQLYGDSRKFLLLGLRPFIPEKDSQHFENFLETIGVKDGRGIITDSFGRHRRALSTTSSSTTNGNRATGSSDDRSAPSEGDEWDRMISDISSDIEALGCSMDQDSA
inactive: [18] 0.142 | [2] -0.042 | [19] 0.035 | [4] 0.083 | [5] 0.013 | [7] 0.09 | [8] 0.16 | [9] 0.027 | [10] -0.004 | [12] 0.04 | [13] 0.027 | [20] -0.085 | [14] 0.009 | [15] 0.056 | [17] -0.013

CARD9 (UniProt Q9H257)
UniProt Q9H257, sequence (Q9H257 whole entry, looked up): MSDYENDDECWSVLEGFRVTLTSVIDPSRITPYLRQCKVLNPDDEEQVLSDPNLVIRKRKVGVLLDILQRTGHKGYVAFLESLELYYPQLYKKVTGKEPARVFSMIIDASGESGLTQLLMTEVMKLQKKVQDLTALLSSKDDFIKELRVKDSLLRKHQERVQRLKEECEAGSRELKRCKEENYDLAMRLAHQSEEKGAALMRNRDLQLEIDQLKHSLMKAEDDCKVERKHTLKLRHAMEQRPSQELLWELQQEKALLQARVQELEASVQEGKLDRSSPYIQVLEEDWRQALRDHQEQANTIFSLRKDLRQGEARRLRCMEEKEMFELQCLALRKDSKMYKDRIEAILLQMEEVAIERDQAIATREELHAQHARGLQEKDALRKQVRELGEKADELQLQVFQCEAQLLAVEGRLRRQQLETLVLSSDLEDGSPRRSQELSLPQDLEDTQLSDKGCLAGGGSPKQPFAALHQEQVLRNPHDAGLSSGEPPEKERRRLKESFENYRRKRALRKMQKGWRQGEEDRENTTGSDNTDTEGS
inactive: [18] -0.173 | [1] 0.211 | [19] 0.056 | [3] -0.184 | [5] 0.129 | [6] -0.058 | [9] -0.181 | [11] -0.255 | [12] 0.15 | [20] 0.071 | [14] 0.178 | [15] 0.202

CASK (UniProt O14936)
UniProt O14936, sequence (O14936 whole entry, looked up): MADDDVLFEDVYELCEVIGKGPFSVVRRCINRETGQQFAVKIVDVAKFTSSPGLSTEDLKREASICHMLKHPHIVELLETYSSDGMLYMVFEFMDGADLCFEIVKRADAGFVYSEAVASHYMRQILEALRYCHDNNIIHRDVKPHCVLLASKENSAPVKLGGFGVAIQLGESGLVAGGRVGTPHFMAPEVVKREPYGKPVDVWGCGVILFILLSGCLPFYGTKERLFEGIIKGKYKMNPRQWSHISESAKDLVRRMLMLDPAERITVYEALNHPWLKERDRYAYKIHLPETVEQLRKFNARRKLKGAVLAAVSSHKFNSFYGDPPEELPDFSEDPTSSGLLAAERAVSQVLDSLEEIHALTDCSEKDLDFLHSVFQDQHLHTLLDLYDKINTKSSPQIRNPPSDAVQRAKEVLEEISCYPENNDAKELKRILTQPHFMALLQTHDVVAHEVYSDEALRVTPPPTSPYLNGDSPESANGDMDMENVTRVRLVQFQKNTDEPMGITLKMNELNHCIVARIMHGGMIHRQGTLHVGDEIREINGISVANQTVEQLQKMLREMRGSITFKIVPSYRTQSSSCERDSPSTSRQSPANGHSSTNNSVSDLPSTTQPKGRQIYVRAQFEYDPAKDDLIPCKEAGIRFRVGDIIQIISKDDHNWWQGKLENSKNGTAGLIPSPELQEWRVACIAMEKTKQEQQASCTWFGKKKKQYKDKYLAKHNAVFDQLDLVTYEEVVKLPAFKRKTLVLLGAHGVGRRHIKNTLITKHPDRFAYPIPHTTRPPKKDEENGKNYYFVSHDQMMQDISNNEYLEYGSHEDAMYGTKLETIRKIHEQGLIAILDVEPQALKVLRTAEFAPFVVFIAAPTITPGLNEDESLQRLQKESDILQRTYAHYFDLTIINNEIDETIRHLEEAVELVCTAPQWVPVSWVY
active: [11] -0.483
inactive: [18] -0.018 | [1] -0.07 | [19] 0.01 | [3] 0.038 | [6] -0.136 | [9] 0.036 | [20] 0.177 | [15] 0.081

C5orf30 (UniProt Q96GV9)
UniProt Q96GV9, sequence (Q96GV9 whole entry, looked up): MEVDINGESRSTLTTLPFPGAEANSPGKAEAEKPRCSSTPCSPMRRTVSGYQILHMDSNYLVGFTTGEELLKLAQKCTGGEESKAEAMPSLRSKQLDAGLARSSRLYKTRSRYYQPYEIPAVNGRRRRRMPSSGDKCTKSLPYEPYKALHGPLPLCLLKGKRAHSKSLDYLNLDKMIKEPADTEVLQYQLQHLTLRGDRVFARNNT
active: [11] -0.917
inactive: [1] 0.267 | [2] -0.056 | [3] 0.062 | [6] -0.347 | [7] 0.01 | [8] 0.128 | [13] 0.059 | [17] -0.284

CCDC167 (UniProt Q9P0B6)
UniProt Q9P0B6, sequence (Q9P0B6 whole entry, looked up): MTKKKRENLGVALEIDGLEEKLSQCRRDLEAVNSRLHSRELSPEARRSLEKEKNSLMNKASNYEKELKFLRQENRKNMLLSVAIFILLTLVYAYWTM
inactive: [18] 0.068 | [2] 0.008 | [19] -0.041 | [4] 0.054 | [5] 0.072 | [7] 0.054 | [8] 0.224 | [9] -0.056 | [10] 0.013 | [12] -0.028 | [13] 0.163 | [20] -0.258 | [14] 0.061 | [15] 0.052 | [16] 0.034 | [17] 0.021

CS (UniProt F8VU34)
inactive: [4] 0.06 | [10] -0.137

C6orf120 (UniProt Q7Z4R8)
UniProt Q7Z4R8, sequence (Q7Z4R8 whole entry, looked up): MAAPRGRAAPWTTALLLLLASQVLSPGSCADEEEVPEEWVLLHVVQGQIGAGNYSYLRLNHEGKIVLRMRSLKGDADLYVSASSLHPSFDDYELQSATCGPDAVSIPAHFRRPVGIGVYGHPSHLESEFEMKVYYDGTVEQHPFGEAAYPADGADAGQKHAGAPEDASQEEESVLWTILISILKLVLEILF
inactive: [18] -0.2 | [19] 0.134 | [4] -0.003 | [5] -0.009 | [7] 0.005 | [8] 0.028 | [9] 0.116 | [10] -0.003 | [12] 0.015 | [20] -0.19 | [14] -0.003 | [15] -0.023 | [16] 0.062 | [17] 0.002

CASP10 isoform 4 (UniProt Q92851)
inactive: [1] 0.138 | [2] 0.026 | [3] 0.124 | [4] -0.046 | [5] 0.051 | [6] -0.04 | [7] -0.13 | [8] -0.21 | [9] -0.132 | [10] -0.083 | [11] 0.083 | [12] 0.095 | [13] -0.13 | [14] -0.015 | [15] 0.047 | [16] 0.021 | [17] 0.262

CCDC57 (UniProt Q2TAC2)
inactive: [18] 0.044 | [2] 0.031 | [19] -0.051 | [4] -0.021 | [5] 0.003 | [7] 0.012 | [8] 0.026 | [9] 0.067 | [10] -0.021 | [12] 0.005 | [13] -0.007 | [20] 0.041 | [14] 0.05 | [15] -0.04 | [16] 0.042 | [17] 0.012

CRLS1 (UniProt Q9UJA2)
UniProt Q9UJA2, sequence (Q9UJA2 whole entry, looked up): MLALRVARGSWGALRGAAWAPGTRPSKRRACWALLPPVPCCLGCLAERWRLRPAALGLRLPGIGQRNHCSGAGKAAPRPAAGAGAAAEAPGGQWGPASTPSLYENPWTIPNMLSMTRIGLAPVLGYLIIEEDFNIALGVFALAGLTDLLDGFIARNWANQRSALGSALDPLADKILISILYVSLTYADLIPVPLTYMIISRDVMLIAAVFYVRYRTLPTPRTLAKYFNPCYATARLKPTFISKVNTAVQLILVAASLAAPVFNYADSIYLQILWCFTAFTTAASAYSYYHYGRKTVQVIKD
inactive: [18] -0.034 | [19] 0.019 | [7] -0.019 | [8] 0.074 | [9] -0.03 | [20] 0.036 | [15] -0.071 | [16] -0.032 | [17] -0.005

CLINT1 (UniProt Q14677)
UniProt Q14677, sequence (Q14677 whole entry, looked up): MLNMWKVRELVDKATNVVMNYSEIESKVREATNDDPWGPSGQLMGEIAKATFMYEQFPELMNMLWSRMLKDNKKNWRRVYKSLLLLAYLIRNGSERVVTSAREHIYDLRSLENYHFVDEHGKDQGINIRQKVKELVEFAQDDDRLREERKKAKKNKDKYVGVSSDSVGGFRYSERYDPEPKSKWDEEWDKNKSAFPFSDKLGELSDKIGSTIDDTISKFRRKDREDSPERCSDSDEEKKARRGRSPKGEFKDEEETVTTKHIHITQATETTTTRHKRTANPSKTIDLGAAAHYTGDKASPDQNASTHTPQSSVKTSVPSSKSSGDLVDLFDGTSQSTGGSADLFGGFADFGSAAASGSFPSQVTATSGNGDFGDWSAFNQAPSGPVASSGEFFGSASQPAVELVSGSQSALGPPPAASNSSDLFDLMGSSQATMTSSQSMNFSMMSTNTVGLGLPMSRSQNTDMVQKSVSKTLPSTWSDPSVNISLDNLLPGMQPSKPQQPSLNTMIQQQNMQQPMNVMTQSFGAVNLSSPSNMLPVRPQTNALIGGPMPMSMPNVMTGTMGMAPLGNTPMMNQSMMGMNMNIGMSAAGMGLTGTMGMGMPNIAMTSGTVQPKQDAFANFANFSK
inactive: [1] -0.106 | [2] -0.12 | [3] -0.176 | [4] 0.035 | [6] 0.031 | [7] -0.097 | [8] -0.057 | [11] 0.059 | [13] 0.221 | [15] 0.058 | [16] 0.099 | [17] -0.114

COMMD3-BMI1 (UniProt R4GMX3)
inactive: [1] -0.043 | [2] -0.051 | [3] 0.077 | [6] -0.169 | [7] -0.191 | [8] 0.095 | [11] 0.055 | [13] -0.003 | [16] 0.028 | [17] -0.071

CLN3 (UniProt Q13286)
inactive: [18] 0 | [2] 0.025 | [19] 0.162 | [4] 0.117 | [5] -0.05 | [7] 0.055 | [8] 0.026 | [9] 0.106 | [12] -0.05 | [13] -0.011 | [14] -0.043 | [15] -0.113 | [16] 0.054 | [17] -0.147
active: [20] -0.532
